Bioassay records from PubChem BioAssay.
CFTR F508del cor – CFTR F508del correction in bronchial cells; CFBE cells, YFP halide quenching; stimulated with forskolin plus potentiator P3; % fluorescence drop versus neutral controls; activity (quench increase), % at 7.58 µM; 350,000 compounds, 0.36% hits; AID 720511;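 active = mean added fluorescence quench of at least 8% versus neutral control, with both replicates also reaching 8%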;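 also: cells transiently co-express mutant CFTR-F508del with the halide-sensitive YFP; corrector assay measuring rescue of mutant channel to the surface after 24 h compound exposure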
HIV Env fusion – HIV envelope-mediated fusion inhibition | HeLa-JRFL Env/CEM21 cell fusion, luciferase | inhibition, % at 12.3 µM | 360,000 compounds, 1.1% hits | AID 651610;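 active = mean replicate inhibition score of at least 50 and every replicate individually at or above 50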;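 also: 0% = plate neutral controls and 100% = maraviroc near 300 nM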
INS-1E GSIS act – primary screen for activators of insulin secretion dependent on glucose, INS-1E cells, GLuc reporter luminescence. INS-1E GLuc reporter insulin secretion, 2-3 h. activation, % at 16.6 µM. 370,000 compounds, 0.61% hits. AID 743287;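 active = lowest replicate activation of at least 40%, so every replicate reaches that level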;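 also: 0% = median of neutral control wells and 100% = median of IBMX positive control wells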
Wnt act – activates Wnt/beta-catenin signaling in a reporter cell assay; activator, plate reader; activation, % at 9.35 µM; 300,000 compounds, 1.2% hits; in the data active = activation above about 30%, passing the limit was not always enough;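 also: 0% = neutral control wells and 100% = positive control wells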
MITF act – MITF TRPM1 promoter activation in melanoma cells. SK-MEL-5 TRPM1-promoter luciferase, 24 h; % of positive control, neutral wells = 0. activation, % at 12.5 µM. 300,000 compounds, 0.75% hits. AID 588334;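 active = mean activation of at least 80% with every replicate also reaching 80%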;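 also: 0% = neutral control wells and 100% = parthenolide positive control wells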
Numbers without * were called inactive; . = no result given; [ ] = remark or other dose. Sampled rows, rich in hits. Any-hit rate of the full collection: about 2.7%.

SMILES | CFTR F508del cor | HIV Env fusion | INS-1E GSIS act | Wnt act | MITF act
O=S(=O)(Nc1ccc(-c2ccc3nncn3n2)cc1)c1ccccc1Cl | 2.6 | -13.8 | 40.5* | -1.7 | 0.1
Fc1ccccc1CSc1ccc(-c2ccco2)nn1 | -2.9 | -79.6 | -14.4 | 10.7 | 95.4*
COCC#Cc1ccc([C@@H]2[C@H](CO)N3CCCCN(S(=O)(=O)c4ccccc4F)C[C@@H]23)cc1 | 2.5 | . | -18.9 | . | .
O=C(Nc1ccc(C(F)(F)F)cc1)Nc1ccc2c(c1)[C@@H]1C[C@H](CC(=O)N3CCc4ccccc4C3)O[C@H](CO)[C@@H]1O2 | -2.3 | 81.5*[16.7 µM] | -4.5 | . | .
C[C@H](CO)N1C[C@H](C)[C@H](CN(C)S(=O)(=O)c2ccc(Cl)cc2)OCc2ccccc2-c2c(n(C)c3ccccc23)C1=O | -3.2 | 81.7* | -2.9 | -6.5 | .
COC(=O)C1=C(N)Oc2c(oc(CO)cc2=O)C1c1ccc(F)cc1 (stereo not drawn) | 1.1 | -1.8 | -4.4 | 39.9* | .
COc1cccc(NC(=O)C(=O)NCCC2CCCCN2S(=O)(=O)c2cccs2)c1 (stereo not drawn) | -0.7 | -32.1 | -10.4 | 38.5* | 95.9*
O=c1cc(CN2CCCCCC2)nc2sccn12 | 2.0 | 3.1 | 6.7 | . | -16.2
Cc1ccsc1/C=N/Nc1ncnc2nc[nH]c12 | 0.1 | -19.3 | 2.1 | 15.3 | 58.1
Cc1ccc(C)c(NC(=O)CSc2nc3c(c(=O)n2C)SC(C)C3)c1 (stereo not drawn) | 8.7* | 12.4 | -1.7 | 2.0 | -3.6
Cc1noc(C)c1C(=O)NC(C)C12CC3CC(CC(C3)C1)C2 (stereo not drawn) | 0.4 | 20.6 | -4.2 | -6.5 | 5.2
CCOC(=O)N1CCC(C(=O)Nc2ccc(OCC)cc2)CC1 | 9.8* | 11.6 | 5.2 | -1.2 | .
CC(c1nc2ccccc2c(=O)[nH]1)N(C)CCOc1ccc(Cl)cc1 (stereo not drawn) | -0.3 | 97.4* | -33.5 | -2.9 | -6.6
CCc1ccc(C(=O)CN2C(=O)NC(C)(c3ccc(C)cc3)C2=O)cc1 (stereo not drawn) | -3.1 | 69.1* | 17.7 | -1.3 | -18.7
Cc1cc(C(=O)Nc2cccc(O)c2)c(C)o1 | . | . | 56.9* | . | 2.6
CC(=O)Nc1ccc(S(=O)(=O)N2CCC(C(=O)c3ccc(Cl)cc3)CC2)cc1 | -3.7 | 55.6* | . | -5.1 | -15.7
CCC1(CC)C(=O)NC(=S)N=C1N | -1.1 | -4.5 | . | 1.8 | 8.8
C[C@@H]1CN([C@H](C)CO)C(=O)Cc2cc(NC(=O)Cc3cn(C)c4ccccc34)ccc2O[C@@H]1CN(C)C(=O)Nc1ccccc1 | 3.6 | -2.1[16.7 µM] | -8.0 | . | .
Cc1ccc(NC(=O)[C@@H]2CCCN2S(=O)(=O)c2ccccc2F)cc1S(=O)(=O)N1CCOCC1 | . | 27.6 | -15.4 | . | -2.4
O=C(C[C@H]1CC[C@@H](NC(=O)CN2CCOCC2)[C@@H](CO)O1)NC1CCCCC1 | -0.2 | -12.8[16.7 µM] | 8.2 | . | .
CCn1cc(C(=O)NC(=S)Nc2sc3c(c2C(=O)OC)CCCCCC3)cn1 | . | 6.5 | 74.0* | -5.5 | -29.1
C/C(=N\NC(=O)c1nnn(-c2nonc2N)c1-c1ccccc1)c1cccnc1 | 1.4 | 10.5 | 1.2 | 0.4 | 8.4
O=C(c1ccc(S(=O)(=O)NCC2CCCO2)cc1)N1CCN(c2cccc(Cl)c2)CC1 (stereo not drawn) | 16.0* | 12.5 | -18.6 | -1.5 | -13.6
CSc1cccc(CNC(=O)C2CCC(=O)N(CCc3ccccn3)C2)c1 (stereo not drawn) | 1.0 | 15.7 | 15.4 | -0.6 | -5.2
CCOC(=O)c1ccccc1NC(=O)/C=C/C(=O)O | . | -5.4 | 14.6 | -2.5 | 1.3
SMILES | CFTR F508del cor | HIV Env fusion | INS-1E GSIS act | Wnt act | MITF act
CC(=O)N/N=C\c1cccc(OC/C=C/c2ccccc2)c1 | -3.2 | -7.7 | 8.9 | 18.0 | 16.0
c1ccc(-c2nc3ccccc3[nH]2)cc1 | -0.5 | -22.9 | 18.9 | 61.3* | 86.1*
Cc1ccc(/C=C2\CCC(C3CCCC3)C2=O)cc1 (stereo not drawn) | 1.2 | -18.4 | 25.1 | 13.0 | 15.6
COc1ccc(C(=O)Nc2cccc(-c3ccc(N4CCOCC4)nn3)c2)cc1OC | 6.1 | -23.8 | 2.6 | 26.3 | 96.0*
CN(C)CCCNc1cc(C(C)(C)C)nc2c(-c3ccc(Cl)cc3)cnn12 | -10.7 | -24.2 | 411.2* | -22.4 | .
C=CC(C)(C)c1[nH]cnc1/C=C1\NC(=O)C(C(C)C)NC1=O (stereo not drawn) | 8.5* | . | . | -1.7 | -6.8
CC(C)Oc1cccc(C(=O)Nc2ccc(Br)cc2F)c1 | 1.1 | . | 9.4 | -2.1 | 101.2*
C[C@@H](C(=O)NCc1ccccc1)[C@@H]1C[C@@]1(C)[C@@H](NC(=O)OCc1ccccc1)c1ccccc1 | 3.3 | -26.0 | 1.1 | -4.2 | 7.7
COc1ccc(S(=O)(=O)N(C)C[C@H]2Oc3cc(C4=CCCC4)ccc3S(=O)(=O)N([C@H](C)CO)C[C@@H]2C)cc1 | -0.8 | -17.6[16.7 µM] | -27.7 | . | .
Cc1ccc(C2CCN(C(=O)Nc3ccc(F)cc3)C2)cc1 (stereo not drawn) | -1.5 | -4.0 | -29.2 | -0.5 | 95.4*
Cc1cc(C)c(C)c(S(=O)(=O)N2CCN(CC(=O)Nc3ccc([N+](=O)[O-])cc3)CC2)c1C | . | 10.3 | 122.4* | . | -11.0
O=C(C[C@@H]1C=C[C@@H](NS(=O)(=O)c2ccccc2F)[C@H](CO)O1)NCCCN1CCOCC1 | -0.7 | . | 1.6 | . | .
CC1(c2ccc3ccccc3c2)NC(=O)N(CC(=O)O)C1=O (stereo not drawn) | -1.3 | -17.5 | 23.8 | -2.3 | 0.0
Cc1ccc(S(=O)(=O)Nc2ccc3c(c2)C(=O)N([C@H](C)CO)C[C@@H](C)[C@@H](CN(C)C(=O)Nc2c(C)noc2C)OCCCC[C@@H](C)O3)cc1 | 0.4 | 4.0[16.7 µM] | -9.2 | . | .
Cn1c(=Nc2ccccc2)sc2ccccc21 | -1.3 | . | 44.7 | 19.6 | 36.2
FC(F)(F)COc1nc(N2CCOCC2)nc(N(c2ccccc2)c2ccccc2)n1 | . | 75.5* | . | . | 4.6
COc1ccc(/C=C2\SC(=O)N(CCC(=O)Nc3ccccc3)C2=O)cc1OC | . | -20.0 | 53.2* | . | -5.0
COc1cc2c(cc1OC)C(Cc1ccc(O)cc1)NCC2 (stereo not drawn) | 0.8 | 11.0 | 70.1* | -2.7 | 15.5
C[C@@H]1CN([C@H](C)CO)C(=O)c2cc(NC(=O)C3CCCCC3)ccc2O[C@@H](C)CCCCO[C@H]1CN(C)Cc1ccc2c(c1)OCO2 | 4.1 | -9.2[16.7 µM] | -18.7 | . | .
CCOc1ccc(CCNC(=O)c2ccc3nc(CC)c(CC)nc3c2)cc1 | 2.2 | 8.1 | 7.7 | 2.0 | -10.1
COc1ccc(S(=O)(=O)N(C)C[C@H]2Oc3c(NC(=O)Nc4ccccc4)cccc3C(=O)N([C@@H](C)CO)C[C@H]2C)cc1 | -1.7 | 40.4[16.7 µM] | 3.4 | . | .
CCC(=O)Nc1cc(=O)[nH]c2nc(-c3ccc(Cl)cc3)nn12 | -3.6 | -12.1 | -6.6 | 39.3* | 4.5
CCOC(=O)c1cnn(-c2cc(Oc3ccccc3)ncn2)c1N | . | . | . | 3.1 | 47.9
CC1(C)CC(=O)C(N=Nc2ccc(Br)cc2)=C(O)C1 | -2.0 | -6.6 | 11.5 | 70.4* | .
CC1=Nc2ccccc2N=C(N)C1c1ccccc1 (stereo not drawn) | -0.7 | -8.7 | 12.6 | 51.7* | 17.6
CCN1CCN(c2ccc(S(=O)(=O)N3CCCCC3)cc2NC(=O)c2cc3ccccc3o2)CC1 | 4.6 | 9.0 | 46.0* | -7.0 | -10.4
